Only some compounds are listed: those with a hit (about 0.5% of all), similar ones and a draw of the others.
phage Ecoli inh – E. coli growth loss with phage present; inhibition, % at 11.9 µM; 360,000 compounds, 0.26% hits; growth absorbance; in the data active means inhibition above about 11%
Tat transport – E. coli Tat transport inhibition | E. coli MC4100 TorA-mCherry Tat export, fluorescence | inhibition, % at 10 µM | 340,000 compounds, 0.036% hits;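 active means mean replicate inhibition at least 50% and at least half of replicates individually reaching 50%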;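 further: exported cargo escapes ClpAP degradation while cytoplasmic cargo is degraded and loses fluorescence; 0% = median of neutral control wells and 100% = median of NaSCN control wells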
E coli growth-1 – counter-screen for AddAB inhibitors: E. coli growth inhibition; 330,000 compounds, 0.27% hits; inhibition, % at 11.9 µM; E. coli V3065 growth, OD600 absorbance, 18 h;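 active means inhibition above the campaign's mean inhibition across all tested compounds plus 3 SD, cut at about 9.9% in these data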;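 further: uninfected addAB+ strain grown without phage in ampicillin broth; 0% = DMSO wells and 100% = ciprofloxacin 0.95 µg/ml wells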
E coli growth-2 – inhibitors of Escherichia coli growth | OD600, 23 h; stronger effect = lower value | OD600 absorbance (concentration not given with the values) | 330,000 compounds, 0.21% hits;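 active means OD600 absorbance below the run mean of sample wells minus 3.6 SD, in any replicate, cut at about 0.56 in these data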
AddAB inh – less growth of phage-infected E. coli with AddAB; E. coli expressing H. pylori AddAB, absorbance growth; inhibition, % at 11.9 µM; 330,000 compounds, 0.29% hits; in the data active means inhibition above about 12%;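 further: 0% = vehicle wells of infected cells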
AddAB confirm – confirmation screen: growth loss of phage-infected E. coli expressing H. pylori AddAB | shares compounds with AddAB inh | inhibition, % at 11.9 µM | 880 compounds, 64% hits | E. coli V3065 expressing H. pylori AddAB, T4 phage, OD; T4 phage with gene 2 nonsense mutations;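 active means mean inhibition above a set limit taken from the earlier primary screen, cut at about 13% in these data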;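 further: higher means less bacterial growth since AddAB block lets phage replicate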
RecBCD counter – counter-screen: growth loss of RecBCD+ E. coli with mutant T4 phage; shares compounds with AddAB inh; E. coli V66 + mutant T4 phage, OD growth; inhibition, % at 11.9 µM; 880 compounds, 73% hits;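 active means mean inhibition above the mean of solvent-only control wells plus 3 SD, cut at about 4% in these data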;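 further: optical density read after an 18 h incubation at 37 °C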
bact viab count – reduces bacterial viability, AddAB inhibitor counter-screen | shares compounds with AddAB inh | absorbance (AddAB counterscreen) | inhibition, % at 11.9 µM | 880 compounds, 35% hits | AID 488956; in the data active means inhibition above about 25%
RecBCD conf – confirmation: growth loss of phage-infected RecBCD+ E. coli (RecBCD inhibitor screen) | shares compounds with phage Ecoli inh | E. coli V66 + T4 2- phage, growth OD | inhibition, % at 11.9 µM | 890 compounds, 45% hits;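 active means mean inhibition over triplicates exceeding the hit threshold derived in the original primary screen, cut at about 11% in these data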
Ecoli viability – bacterial viability inhibition counter-screen for RecBCD; shares compounds with phage Ecoli inh; E. coli viability, absorbance (OD) growth; inhibition, % at 11.9 µM; 890 compounds, 29% hits; in the data active means inhibition above about 20%;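 further: E. coli strain V66 grown with compound alone and no phage infection; 0% = bacteria with DMSO vehicle only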
AddAB phage OD – growth loss of phage-infected AddAB E. coli, RecBCD counter-screen. shares compounds with phage Ecoli inh. E. coli expressing H. pylori AddAB + T4 phage, OD growth; gene 2 mutant T4, recBCD-deleted host. inhibition, % at 11.9 µM. 890 compounds, 45% hits. AID 651984;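 active means mean inhibition above the solvent-only control wells' mean plus 3 SD, cut at about 22% in these data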;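 further: higher means less bacterial growth from phage killing when AddAB is blocked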
An asterisk follows results filed as active; / = no result given.

SMILES	phage Ecoli inh	Tat transport	E coli growth-1	E coli growth-2	AddAB inh	AddAB confirm	RecBCD counter	bact viab count	RecBCD conf	Ecoli viability	AddAB phage OD
CN(C1CCCCC1)S(=O)(=O)c1ccc(NC(=O)c2ccc(Br)o2)cc1	3.7	6.0	-0.4	0.742	2.1	/	/	/	/	/	/
C=CCn1cc(C(=O)N2CCN(C)CC2)c(=O)c2cc(S(=O)(=O)N3CCCC3)ccc21	21.6*	-2.3	-0.7	0.762	3.3	/	/	/	-2.3	-2.0	-2.4
CC(=NNC(=O)C1CC1(c1ccccc1)c1ccccc1)c1cccc([N+](=O)[O-])c1 (stereo not drawn)	/	/	/	0.686	/	/	/	/	/	/	/
CC(C)(C)OC(=O)C(Cc1ccccc1)NC(=O)c1nc[nH]c1C(=O)NCC(=O)OCc1ccccc1 (stereo not drawn)	/	/	/	0.721	/	/	/	/	/	/	/
CC(CS(=O)(=O)c1ccc(Cl)c(Cl)c1)=NNC(N)=S	/	/	/	0.71	/	/	/	/	/	/	/
Cc1nc(C)c(C(=O)NN=Cc2cn(C)c3ccccc23)s1	/	/	/	0.691	/	/	/	/	/	/	/
Oc1ccc(Cl)cc1Cc1cc(Cl)ccc1O	13.5*	-0.3	12.1*	0.13*	13.3*	6.2	13.9*	2.7	9.1	10.9	7.2
O=C(N[C@H](CO)[C@H](O)c1ccc([N+](=O)[O-])cc1)C(Cl)Cl	77.5*	5.2	90.3*	0.0455*	89.2*	87.4*	86.2*	84.5*	86.0*	87.6*	80.8*
O=C(O)CC1S/C(=N/N=C/c2ccccn2)NC1=O (stereo not drawn)	21.8*	-7.1	18.8*	/	21.8*	17.1*	18.3*	14.6	10.0	13.2	12.4
C/C(N=Nc1nc2ccccc2s1)=N\Nc1ccccc1O	32.9*	-5.7	11.4*	/	14.5*	31.9*	34.2*	31.4*	23.8*	26.5*	38.7*
CCC(=O)NC(c1ccc(C)cc1)c1ccc2cccnc2c1O (stereo not drawn)	24.3*	-2.8	29.3*	/	24.0*	21.7*	23.6*	17.1	14.5*	20.9*	29.3*
Cc1nc(Nc2ccc(S(N)(=O)=O)cc2)oc1C	11.9*	-10.3	9.9*	0.728	15.4*	9.5	5.3*	15.4	5.5	2.2	40.5*
CS(=O)(=O)n1nc(-c2ccc(Cl)cc2)nc1N	2.0	4.3	-1.7	0.665	-0.9	/	/	/	/	/	/
Brc1ccc(N/N=C(/N=Nc2nn[nH]n2)c2ccccc2)cc1	26.3*	15.0	30.3*	/	29.7*	21.5*	25.9*	25.4*	21.0*	22.9*	27.6*
CCC(ONc1ccccc1C(F)(F)F)(C(=O)NN(C)C)c1ccccc1 (stereo not drawn)	17.4*	-10.0	22.8*	0.503	100.5*	98.3*	13.9*	62.0*	11.5*	12.3	103.2*
CC[C@H]1OC(=O)[C@H](C)[C@@H](O[C@H]2C[C@@](C)(OC)[C@@H](O)[C@H](C)O2)[C@H](C)[C@@H](O[C@@H]2O[C@H](C)C[C@H](N(C)C)[C@H]2O)[C@](C)(OC)C[C@@H](C)C(=O)[C@H](C)[C@@H](O)[C@]1(C)O	14.5*	58.4*	17.2*	/	21.6*	52.0*	25.0*	27.8*	29.2*	30.1*	40.4*
COc1nccnc1NS(=O)(=O)c1ccc(N=Cc2c(C)[nH]n(-c3ccccc3)c2=O)cc1	5.5	1.0	3.9	0.613	5.6	/	/	/	/	/	/
C=CCNC(=S)N1CCN(c2cc3c(cc2F)c(=O)c(C(=O)O)cn3CC)CC1	40.9*	7.3	99.3*	0.0765*	100.5*	103.4*	101.1*	104.2*	103.4*	104.7*	104.1*
CC(=O)C(=NNc1ccccc1)N1CCOCC1	/	/	/	0.705	/	/	/	/	/	/	/

Assay outcomes: PubChem, several laboratories
